Peg3 promoter: Peg3 promoter-driven luciferase inhibitors, primary screen, cell-based, HeLa, luciferase luminescence | HeLa PEG-Prom luciferase reporter, overnight | actives 1.7% (n = 360,000) | inhibition, % at 20 µM;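 active = inhibition of at least 50% at 20 µM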
MITF TRPM1 inh: inhibitors of MITF-dependent TRPM1 promoter reporter, primary screen, cell-based, SK-MEL-5, single point, luciferase. SK-MEL-5 TRPM1 promoter luciferase, 24 h. inhibition, % at 12.5 µM. actives 0.83% (n = 330,000);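 active = mean inhibition across replicates of 60% or more, whatever share of single replicates reaches that level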
CHOP inh: inhibitors of CHOP promoter induction, primary screen, cell-based, unfolded protein response, luciferase reporter | actives 3.8% (n = 220,000) | CHO-K1 CHOP-promoter luciferase, tunicamycin-induced, 15-18 h | inhibition, % at 10 µM | AID 2732, 2010;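 active = compounds that reduced the stress-induced luciferase reporter signal by more than about 70% of percent inhibition, limit read from the data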;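 also: 0% = tunicamycin plus vehicle and 100% = wells without tunicamycin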
CF NFkB inh: inhibitors of PAF-induced NF-kB signaling, primary screen, cell-based, GFP fluorescence, uHTS; actives 0.86% (n = 360,000); KKLEB NF-kB-GFP reporter, GFP fluorescence overnight; inhibition, % at 5 µM;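 active = at least 50% inhibition at 5 µM, scaled per plate between neutral and stimulator controls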;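 also: PAF is a Pseudomonas aeruginosa culture filtrate used as stimulus; plate controls were PAF-stimulated DMSO wells for no effect and unstimulated DMSO wells for full effect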
KKLEB cytotox: cytotoxicity in KKLEB CF airway cells, primary screen, cytotoxicity control for CF NF-kB inhibitor project, cell-based, uHTS, fluorescence assay plates; KKLEB CF airway cells viability, ATPlite luminescence, overnight; stronger effect = lower value; cells stimulated with P. aeruginosa culture filtrate; activity change (cytotoxicity), % at 5 µM; actives 0.36% (n = 360,000); AID 602141, 2011;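 active = corrected activity change at or below -50% at 5 µM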
HIF-2a inh: HIF-2a reporter inhibitors, primary screen, luminescence, 786-0 RCC cells; 786-0 RCC cells HIF-2a reporter, luciferase luminescence, overnight; inhibition, % at 18.8 µM; actives 0.72% (n = 360,000); AID 624352, 2012;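 active = inhibition of the luminescence signal of 40% or more relative to plate controls, in a single-dose primary screen at 18.75 µM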
CF NFkB conf: inhibitors of PAF-induced NF-kB signaling, retest, confirmation, cell-based, GFP fluorescence, single concentration; inhibition, % at 5 µM; actives 64% (n = 1,300); shares compounds with CF NFkB inh; KKLEB CF airway cells, overnight; in the data active = inhibition above about 40%;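 also: stimulus PAF is a Pseudomonas aeruginosa filtrate and not platelet activating factor; plate controls were DMSO wells with stimulus for no effect and unstimulated DMSO wells for full effect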
* = called active by the depositor; · = no result shown. Compounds with a hit are over-represented: about 4.3% of the library has one in this group of screens.

SMILES | Peg3 promoter | MITF TRPM1 inh | CHOP inh | CF NFkB inh | KKLEB cytotox | HIF-2a inh | CF NFkB conf
O=C(OCC(=O)N1CCCC1=O)c1nc(Cl)c(Cl)c(Cl)c1Cl | 82.1* | 53.3 | · | 60.2* | -0.2 | 7.6 | -19.7
CNc1ccc2ncc(-c3cccc(C(=O)N(C)C)c3)n2n1 | 23.1 | · | · | 85.6* | -10.9 | 8.9 | 98.4*
Nc1nc(N)nc(-c2ccc(Cl)c(Cl)c2)n1 | -302.4 | -78.1 | · | 79.4* | -12.5 | -232.9 | 91.3*
CC(=O)Nc1ccc(-c2ccnc3c2CC(C(=O)NCc2ccccc2)O3)cc1 (stereo not given) | -19.8 | · | · | 55.7* | -24.0 | 16.6 | 48.8*
Cc1ccc(NC(=O)Nc2cccc([N+](=O)[O-])c2)cc1F | -183.3 | -31.9 | 64.5 | 64.9* | -47.7 | -240.7 | 51.6*
Oc1cc2c(cc1C(c1ccc(Cl)c(Cl)c1)N1CCCC1)OCO2 (stereo not given) | 31.1 | 6.4 | -49.9 | 63.9* | -48.1 | 29.4 | 44.1*
CCC1=Nc2cc(C(=O)NCc3ccco3)ccc2Sc2ccc(C)cc21 | 4.2 | 42.4 | -26.4 | 51.5* | -27.6 | 35.0 | 79.6*
CNc1nc(NCc2cccc(OC)c2)c2sccc2n1 | 2.8 | · | · | 22.2 | -15.5 | 7.4 | ·
O=C(NCc1cc(Cl)cc(Cl)c1)c1csc([C@@H]2C[C@H](O)[C@@H](CO)O2)n1 | 9.9 | · | · | 5.8 | -0.2 | -1.3 | ·
CC1COC(=O)C(NNc2ccc(Cl)c(Cl)c2)=N1 (stereo not given) | 17.9 | 0.6 | 19.0 | -3.4 | -1.4 | -1.1 | ·
CN(CC(=O)Nc1ccccc1Cl)C(=O)COC(=O)c1nc(Cl)c(Cl)c(Cl)c1Cl | 104.6* | 73.5* | · | 87.0* | -41.6 | 38.5 | -100.2
Cc1ccccc1NC(=O)c1nc(S(C)(=O)=O)ncc1Cl | 104.8* | 27.6 | · | 79.1* | -0.6 | -39.2 | 54.7*
c1ccc(CSc2ncnc3sccc23)cc1 | -63.4 | -12.5 | 6.2 | 8.4 | -7.1 | -110.9 | ·
CCOc1ccc(NS(=O)(=O)c2cccc(C(=O)N3CCN(C/C=C/c4ccccc4)CC3)c2)cc1 | 9.7 | 9.4 | · | 7.3 | 3.5 | 4.9 | ·
COc1ccc(OC)c(-c2nnc3n2N=C(c2ccc(OC)c(OC4CCCC4)c2)CS3)c1 | 13.3 | 77.7* | · | 66.5* | -20.8 | 25.4 | 71.0*
CCCC(=O)c1ccc(N2CCN(C(=O)c3ccccc3)CC2)c(F)c1 | 12.5 | 5.8 | 28.7 | -23.8 | 2.5 | -3.1 | ·
CSCCC(NS(=O)(=O)c1ccc(Cl)cc1)C(=O)OCC(=O)N(C(C)C)C(C)C (stereo not given) | 1.9 | -1.8 | 51.8 | -8.0 | 7.2 | 7.3 | ·
COc1ccc(C)cc1NC(=O)c1cc2c(=O)n3ccccc3nc2n1C | -15.0 | -13.4 | -23.7 | -6.3 | 11.6 | -2.5 | ·
Cc1ccc(-c2nc3ncccn3c2Nc2ccccc2C)o1 | 1.8 | -0.3 | -19.7 | 2.4 | -6.2 | 8.7 | ·
NC(=O)N/N=C/c1c(Sc2nnnn2-c2ccccc2)nc2ccccn2c1=O | 103.3* | 14.9 | -7.2 | 71.4* | -38.3 | 3.5 | 72.0*
Cc1ccc(NC(=O)c2cc(C(=O)c3cc(Cl)ccc3O)cn(-c3ccc(C)cc3)c2=O)cc1 | 45.1 | 7.0 | 68.1 | 54.6* | -11.3 | -3.2 | 56.3*
O=[N+]([O-])c1ccc(Sc2nnnn2-c2ccccc2)c(Cl)c1 | 17.9 | 21.1 | -19.8 | 19.4 | -25.7 | 6.2 | ·
CC1(C)COC(/C=C/c2cccc([N+](=O)[O-])c2)=N1 | -28.8 | 32.8 | -37.0 | 51.7* | -14.4 | -35.1 | 38.6
O=C1NC(c2cccc3ccccc23)Nc2ccc(Cl)cc21 (stereo not given) | -13.5 | 41.8 | · | 51.9* | -25.8 | 2.5 | 84.0*
CC(=O)Nc1ccc(S(=O)(=O)N2CCN(S(=O)(=O)c3ccccc3)CC2)cc1 | 1.2 | 17.2 | · | 7.1 | -0.5 | 15.6 | ·
SMILES | Peg3 promoter | MITF TRPM1 inh | CHOP inh | CF NFkB inh | KKLEB cytotox | HIF-2a inh | CF NFkB conf
CCCN(CC)c1ncnc2[nH]ncc12 | 15.8 | -16.9 | · | 81.3* | 6.5 | 14.1 | 63.5*
Cc1cccc2c1N(CCCOc1ccccc1)C(=O)C2=O | -14.1 | 8.7 | 22.6 | 5.1 | 2.2 | -48.3 | ·
N#C/C(=C\c1ccc(F)c(F)c1)C(=O)NC1CCCCC1 | 8.3 | 3.4 | 12.9 | 51.5* | -18.2 | 27.6 | 15.7
O=C1OC(c2ccccc2)(c2cc(Br)ccc2O)c2ccccc21 (stereo not given) | 104.2* | -8.3 | · | 74.6* | -20.3 | 31.5 | 49.5*
Cc1nc(NC(=O)c2cccnc2Cl)sc1C | -204.5 | -49.8 | · | -4.4 | 13.7 | -212.2 | ·
CCCCCOc1ccc(CN2CCOCC2)cc1Cl | -230.7 | -52.2 | -33.4 | -17.1 | 9.0 | -185.2 | ·
CC(=O)c1ccccc1OCC(O)CN1CCN(CCN2C(=O)c3cccc4cccc(c34)C2=O)CC1 (stereo not given) | 16.9 | -5.9 | 31.0 | -23.1 | -17.8 | -7.1 | ·
N#Cc1cc2c(nc1Cl)CCCC2 | 7.5 | -3.1 | 17.6 | 2.4 | -3.9 | -8.6 | ·
COc1ccc(-c2cc(NC=O)c3ncc(-c4ccc(OC)c(OC)c4)n3c2)c(OC)c1 | 46.9 | · | · | 60.3* | -28.4 | 9.6 | 87.1*
CC(=O)Nc1ccc(-c2ccnc3c2CC(C(=O)NCc2ccco2)O3)cc1 (stereo not given) | -16.1 | · | · | 60.0* | -44.3 | 26.9 | 60.9*
CCOc1cc2c(cc1O)C(=NOC)CC1C2CCC2(C)C(O)CCC12 (stereo not given) | -2.9 | 32.9 | · | 51.5* | -16.9 | 13.9 | 75.7*
O=C(c1ccoc1)N1CCN(c2cc(-c3ccncc3)nc3cc(-c4cccc(Cl)c4)nn23)CC1 | 19.0 | · | · | 19.5 | -29.5 | -4.9 | ·
O=C(NCCCSc1ccccc1)c1cc(Br)ccc1O | 42.3 | 10.0 | · | 54.8* | -35.6 | -8.7 | 78.6*
c1ccc(-c2nc3nonc3nc2-c2ccccc2)cc1 | 8.8 | 61.7* | 84.9* | 72.2* | -16.8 | 25.4 | 65.7*
Cc1cc(C)c2c(N)c(C(=O)c3ccccc3)sc2n1 | -20.8 | · | 10.6 | -41.2 | 5.6 | -60.6 | ·
Cc1ccc(S(=O)(=O)ON2C(=O)c3cccc4cccc(c34)C2=O)cc1 | 13.3 | 12.4 | 44.2 | -11.3 | 3.9 | -0.7 | ·
O=C(CNc1ccc(Br)cc1)Nc1ccc(S(=O)(=O)N2CCCC2)cc1 | 13.7 | -4.2 | · | -21.9 | -7.5 | 17.4 | ·
Cc1cccc(CCNC(=O)c2cccc3c2C(=O)N(C2CCCCC2)C3)c1 | 11.3 | 11.4 | · | -8.9 | 3.3 | 11.4 | ·
